These results are taken from PubChem BioAssay (EPA / NIEHS).

Activity calls are given as the source filed them. The calls were made as follows: active = hit-call score of the fitted dose curve at least 0.9, where 1 is the maximum; inactive = score below 0.9.

Assay [1] can be described thus: ATG_DR4_LXR_CIS: Attagene CIS-FACTORIAL HepG2 Assay for human Liver X Receptor (LXR), DR4 submotif (AID 2282929). The conditions noted are these: HepG2 Attagene DR4 cis-reporter, mRNA transcription; actives raise or lower the signal. In short, it runs like this: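 DR4 cis-reporter in HepG2, 24 h exposure. Detection: RT-PCR, 6-FAM labelling, CE fragment analysis. Endpoint fitted bidirectionally, DMSO = baseline.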

Assay [2] has as its target Aryl hydrocarbon receptor (Homo sapiens) (UniProt P35869). The assay can be described thus: ATG_Ahr_CIS: Attagene CIS-FACTORIAL HepG2 Assay for human Aryl Hydrocarbon Receptor (Ahr) (AID 2282930). The note with it: HepG2 AhR cis-factorial reporter transcription; actives raise or lower the signal. In outline: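 HepG2 cells transiently transfected with cis-element-driven multiplexed reporter transcription units; endogenous transcription factor activity measured as reporter mRNA 24 h after dosing. RT-PCR, 6-FAM labelling, HpaI digestion, capillary electrophoresis; bidirectional fitting versus DMSO baseline.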

Assay [3] can be described thus: ATG_AP_1_CIS: Attagene CIS-FACTORIAL HepG2 Assay for human Activator Protein 1 (AP-1) (AID 2282931). The conditions noted are these: HepG2 Attagene cis-factorial AP-1 reporter mRNA; actives raise or lower the signal. In outline:
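Cis-regulated reporter units transiently expressed in HepG2 report endogenous transcription-factor activity. Signal: reporter mRNA at 24 h, via RT-PCR and fluorescent capillary electrophoresis. Endpoint derived by bidirectional fitting, DMSO as negative control.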

Assay [4] in a line: ATG_AP_2_CIS: Attagene CIS-FACTORIAL HepG2 Assay for human Activator Protein 2 (AP-2) (AID 2282932). The note with it: HepG2 AP-2 cis-reporter, Attagene transcription factor profiling; actives raise or lower the signal. In outline:
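Cells (HepG2) transfected with promoter-driven reporter constructs, treated 24 h. Total RNA reverse-transcribed, reporter cDNA PCR-amplified, FAM-labelled by primer extension, digested, resolved by capillary electrophoresis. Activity fitted both directions versus DMSO.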

Assay [5] can be described thus: ATG_BRE_CIS: Attagene CIS-FACTORIAL HepG2 Assay for human Bone Morphogenetic Protein (BMP) Response Element (BRE) (AID 2282933). The note with it: HepG2 BMP response element reporter, Attagene transcription factor profiling; actives raise or lower the signal. In short, it runs like this:
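A HepG2 multiplex reporter system measured inducible reporter mRNA 24 h post-dosing. Detection: RT-PCR, 6-FAM primer extension, HpaI digestion, capillary electrophoresis. Activity fitted bidirectionally relative to DMSO.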

The target in assay [6] is Retinoic acid receptor alpha (Homo sapiens) (UniProt P10276). Nature of the assay: ATG_DR5_RAR_CIS: Attagene CIS-FACTORIAL HepG2 Assay for human Retinoic Acid Receptor Alpha (RARE), DR5 submotif (AID 2282934). The conditions noted are these: HepG2 Attagene cis-factorial RARE DR5 reporter, mRNA; actives raise or lower the signal. In short, it runs like this:
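HepG2 cells transiently transfected with multiplexed reporter units under cis (DR5 RARE) promoters, so endogenous transcription factor activity is measured. After 24 h compound exposure, reporter mRNA is quantified by RT-PCR with fluorescent labelling and capillary electrophoresis; bidirectional fitting versus DMSO.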

Assay [7] has as its target Transcription factor E2F1 (Homo sapiens) (UniProt Q01094). The assay can be described thus: ATG_E2F_CIS: Attagene CIS-FACTORIAL HepG2 Assay for human E2F Transcription Factor 1 (AID 2282935). The conditions noted are these: HepG2 Attagene cis-reporter, E2F reporter RNA transcripts; actives raise or lower the signal. In short, it runs like this: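 First, HepG2 cells were transfected with reporter transcription units. Next, they were dosed for 24 h. Then RNA was isolated, converted to cDNA, PCR-amplified, FAM-labeled, HpaI-digested and analyzed by capillary electrophoresis.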

Assay [8] in a line: ATG_E_Box_CIS: Attagene CIS-FACTORIAL HepG2 Assay for human Enhancer Box (E-box) (AID 2282936). The note with it: HepG2 E-box cis-reporter transcription, actives raise or lower the signal. In outline: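 Endogenous transcription factor activity was sensed in human HepG2 liver cells through transfected cis-promoter reporter units. After 24 h of dosing, total RNA was reverse-transcribed and reporter cDNA resolved by capillary electrophoresis.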

Assay [9] in a line: ATG_EGR_CIS: Attagene CIS-FACTORIAL HepG2 Assay for human Early Growth Response 1 (EGR1) (AID 2282938). The conditions noted are these: HepG2 Attagene CIS-FACTORIAL EGR reporter mRNA; actives raise or lower the signal. In short, it runs like this:
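Endpoint derived by bidirectional fitting versus DMSO vehicle. Method: cis-promoter reporter units transfected into HepG2, 24 h dosing, RNA isolation, RT-PCR with 6-FAM primer extension and HpaI digestion, then capillary electrophoresis fluorescence detection.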

Assay [10] can be described thus: ATG_ERE_CIS: Attagene CIS-FACTORIAL HepG2 Assay for Estrogen Response Element (ERE) (AID 2282940). The note with it: HepG2 ERE cis-reporter, Attagene RNA transcript; actives raise or lower the signal. In short, it runs like this:
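Human liver cells (HepG2) bearing transiently transfected, promoter-regulated reporter units were exposed 24 h. Reporter mRNA induction was detected by capillary electrophoresis of labelled RT-PCR products and fitted bidirectionally to DMSO.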

A short description of assay [11]: ATG_Ets_CIS: Attagene CIS-FACTORIAL HepG2 Assay for human Erythroblast Transformation Specific (ETS) (AID 2282941). The note with it: HepG2 ETS cis-reporter transcription, actives raise or lower the signal. In outline:
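RT-PCR/capillary electrophoresis fluorescence read-out of reporter mRNA; HepG2 transient multi-reporter transfection; 24 h compound exposure; gain or loss of signal fitted bidirectionally relative to DMSO.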

Assay [12] addresses Hepatocyte nuclear factor 3-beta (Homo sapiens) (UniProt Q9Y261). Nature of the assay: ATG_FoxA2_CIS: Attagene CIS-FACTORIAL HepG2 Assay for human Forkhead box A2 (FOXA2) (AID 2282942). The conditions noted are these: HepG2 cis-reporter transcription factor activity, 24 h; actives raise or lower the signal. In outline: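 Measured: reporter mRNA induction or loss in HepG2 transiently carrying multiple cis-regulated reporter units, 24 h after dosing. Quantified by RT-PCR plus capillary electrophoresis, normalised to DMSO.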

The nature of assay [13]: ATG_FoxO_CIS: Attagene CIS-FACTORIAL HepG2 Assay for human Forkhead box O (FoxO) (AID 2282943). The note with it: HepG2 Attagene cis-reporter, FoxO element, mRNA; actives raise or lower the signal. In outline: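 HepG2 cells transiently transfected with cis-promoter-driven multiple reporter transcription units; 24 h after chemical dosing, reporter mRNA quantified by RT-PCR, fluorescent primer extension, HpaI digestion and capillary electrophoresis. Bidirectional fitting versus DMSO baseline.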

Assay [14] in a line: ATG_GATA_CIS: Attagene CIS-FACTORIAL HepG2 Assay for human GATA Binding Protein (AID 2282944). The conditions noted are these: HepG2 GATA cis-element reporter, Attagene multiplex mRNA; actives raise or lower the signal. In outline:
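Transfected cis-reporter HepG2 cells were treated with chemicals for 24 hours. Total RNA was then converted to cDNA, amplified with reporter-specific primers and analysed by fluorescent capillary electrophoresis, using DMSO-treated wells as baseline.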

Assay [15] can be described thus: ATG_GLI_CIS: Attagene CIS-FACTORIAL HepG2 Assay for human Zinc Finger Protein GLI1 (AID 2282945). The note with it: HepG2, Attagene cis-factorial reporter mRNA, GLI element; actives raise or lower the signal. In short, it runs like this:
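HepG2 cells transiently transfected with cis-promoter multiplexed reporter units report endogenous transcription factor activity. After 24 h chemical exposure, reporter mRNA was quantified by RT-PCR, 6-FAM labelling, HpaI digestion and capillary electrophoresis, with bidirectional fitting against DMSO.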

Assay [16] is described as follows: ATG_GRE_CIS: Attagene CIS-FACTORIAL HepG2 Assay for human Glucocorticoid Response Elements (GRE) (AID 2282947). The conditions noted are these: HepG2 GRE cis-reporter, Attagene multiplex mRNA; actives raise or lower the signal. In short, it runs like this: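 Cells (HepG2) bearing transfected cis-promoter reporter transcription units were treated with chemical for 24 hours. Reporter mRNA was measured via RT-PCR with capillary electrophoresis, and activity was fitted in both directions relative to DMSO.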

A short description of assay [17]: ATG_ISRE_CIS: Attagene CIS-FACTORIAL HepG2 Assay for human Interferon Regulatory Factor 1 (IRF1) binding to an Interferon-Stimulated Response Element (ISRE) (AID 2282948). The conditions noted are these: HepG2 ISRE cis-reporter (Attagene), mRNA transcription readout; actives raise or lower the signal. In outline: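 Read-out: fluorescent RT-PCR products resolved by capillary electrophoresis, reporting endogenous transcription factor activity via ISRE-driven reporter mRNA in transfected HepG2 cells dosed for 24 h; gain or loss fitted relative to DMSO.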

The nature of assay [18]: ATG_M_19_CIS: Attagene CIS-FACTORIAL HepG2 Assay for M19 Transcription Factor (Internal Marker) (AID 2282939). The note with it: HepG2 Attagene CIS-FACTORIAL M19 internal marker reporter; actives raise or lower the signal. In short, it runs like this: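 Chemical-treated HepG2 (24 h) with MRTU constructs; reporter transcripts detected by fluorescent RT-PCR fragment analysis on capillary electrophoresis. Internal background marker, DMSO as baseline.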

Assay [19] deals with Bile acid receptor (Homo sapiens) (UniProt Q96RI1). The assay can be described thus: ATG_IR1_CIS: Attagene CIS-FACTORIAL HepG2 Assay for human Nuclear Receptor Subfamily 1 Group H Member 4 (NR1H4), IR1 submotif (AID 2282946). The note with it: IR1 reporter transcription, actives raise or lower the signal. In short, it runs like this:
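Readout: reporter transcript levels by RT-PCR with fluorescent capillary electrophoresis, from HepG2 cells transiently transfected with multiplexed cis-regulated reporters and dosed 24 h. Gain- or loss-of-signal fitted versus DMSO negative control.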

Aryl hydrocarbon receptor (Homo sapiens), sequence (P35869 whole entry, looked up): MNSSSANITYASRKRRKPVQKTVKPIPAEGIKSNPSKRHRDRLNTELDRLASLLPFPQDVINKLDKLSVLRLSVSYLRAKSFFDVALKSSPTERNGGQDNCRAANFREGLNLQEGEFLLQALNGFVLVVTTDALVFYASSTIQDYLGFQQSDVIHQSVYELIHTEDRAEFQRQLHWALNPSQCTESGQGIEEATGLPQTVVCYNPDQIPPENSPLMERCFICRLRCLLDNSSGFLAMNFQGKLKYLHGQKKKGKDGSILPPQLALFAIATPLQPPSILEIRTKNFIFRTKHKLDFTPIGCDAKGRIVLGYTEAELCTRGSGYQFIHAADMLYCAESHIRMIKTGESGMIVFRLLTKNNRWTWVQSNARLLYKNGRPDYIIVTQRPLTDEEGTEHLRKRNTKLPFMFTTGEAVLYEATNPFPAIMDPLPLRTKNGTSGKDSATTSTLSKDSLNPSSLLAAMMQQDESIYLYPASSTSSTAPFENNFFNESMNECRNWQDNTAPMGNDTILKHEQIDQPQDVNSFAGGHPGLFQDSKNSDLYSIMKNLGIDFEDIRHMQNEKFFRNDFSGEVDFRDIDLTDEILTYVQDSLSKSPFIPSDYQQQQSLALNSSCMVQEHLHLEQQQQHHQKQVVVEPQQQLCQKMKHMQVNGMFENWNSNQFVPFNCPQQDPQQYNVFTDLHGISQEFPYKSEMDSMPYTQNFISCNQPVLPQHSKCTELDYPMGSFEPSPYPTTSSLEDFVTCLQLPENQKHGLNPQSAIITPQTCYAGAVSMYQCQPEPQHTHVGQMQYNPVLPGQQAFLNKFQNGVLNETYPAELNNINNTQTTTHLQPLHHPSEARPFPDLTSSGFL
Bile acid receptor (Homo sapiens), sequence (Q96RI1 whole entry, looked up): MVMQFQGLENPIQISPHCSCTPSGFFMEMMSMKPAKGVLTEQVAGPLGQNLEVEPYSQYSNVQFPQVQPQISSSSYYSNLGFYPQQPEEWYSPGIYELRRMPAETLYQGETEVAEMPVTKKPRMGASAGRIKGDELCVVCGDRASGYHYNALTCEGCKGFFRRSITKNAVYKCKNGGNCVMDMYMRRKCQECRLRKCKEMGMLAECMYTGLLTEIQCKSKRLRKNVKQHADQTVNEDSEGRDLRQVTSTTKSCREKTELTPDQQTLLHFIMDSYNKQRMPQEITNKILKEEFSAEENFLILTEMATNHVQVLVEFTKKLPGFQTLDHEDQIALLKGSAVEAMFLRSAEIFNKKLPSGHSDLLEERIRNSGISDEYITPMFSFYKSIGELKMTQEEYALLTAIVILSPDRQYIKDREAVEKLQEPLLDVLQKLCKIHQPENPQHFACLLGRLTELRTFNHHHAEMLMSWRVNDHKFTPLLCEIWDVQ
Transcription factor E2F1 (Homo sapiens), sequence (Q01094 whole entry, looked up): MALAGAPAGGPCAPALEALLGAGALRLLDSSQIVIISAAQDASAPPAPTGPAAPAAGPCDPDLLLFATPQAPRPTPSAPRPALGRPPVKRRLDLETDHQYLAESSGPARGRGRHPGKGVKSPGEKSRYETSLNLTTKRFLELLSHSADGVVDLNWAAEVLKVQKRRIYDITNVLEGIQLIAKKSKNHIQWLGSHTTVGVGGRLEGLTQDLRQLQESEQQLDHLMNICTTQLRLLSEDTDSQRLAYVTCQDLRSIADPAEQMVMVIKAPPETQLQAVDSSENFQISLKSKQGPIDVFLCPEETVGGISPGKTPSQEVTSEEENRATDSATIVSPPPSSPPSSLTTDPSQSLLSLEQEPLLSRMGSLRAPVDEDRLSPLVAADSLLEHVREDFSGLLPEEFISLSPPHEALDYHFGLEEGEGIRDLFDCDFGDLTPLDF
Hepatocyte nuclear factor 3-beta (Homo sapiens), sequence (Q9Y261 whole entry, looked up): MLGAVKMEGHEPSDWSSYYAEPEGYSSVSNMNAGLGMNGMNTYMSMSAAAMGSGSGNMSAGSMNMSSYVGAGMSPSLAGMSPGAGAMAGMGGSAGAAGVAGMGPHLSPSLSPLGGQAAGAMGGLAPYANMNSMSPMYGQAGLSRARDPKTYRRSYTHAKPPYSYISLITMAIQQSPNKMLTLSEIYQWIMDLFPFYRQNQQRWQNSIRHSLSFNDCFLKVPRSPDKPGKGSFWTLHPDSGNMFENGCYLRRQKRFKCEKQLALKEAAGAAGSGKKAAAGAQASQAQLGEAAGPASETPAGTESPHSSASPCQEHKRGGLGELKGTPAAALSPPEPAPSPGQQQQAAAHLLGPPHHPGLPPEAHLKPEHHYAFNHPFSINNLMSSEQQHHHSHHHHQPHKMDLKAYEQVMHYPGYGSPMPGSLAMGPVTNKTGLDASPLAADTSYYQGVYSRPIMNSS
Retinoic acid receptor alpha (Homo sapiens), sequence (P10276 whole entry, looked up): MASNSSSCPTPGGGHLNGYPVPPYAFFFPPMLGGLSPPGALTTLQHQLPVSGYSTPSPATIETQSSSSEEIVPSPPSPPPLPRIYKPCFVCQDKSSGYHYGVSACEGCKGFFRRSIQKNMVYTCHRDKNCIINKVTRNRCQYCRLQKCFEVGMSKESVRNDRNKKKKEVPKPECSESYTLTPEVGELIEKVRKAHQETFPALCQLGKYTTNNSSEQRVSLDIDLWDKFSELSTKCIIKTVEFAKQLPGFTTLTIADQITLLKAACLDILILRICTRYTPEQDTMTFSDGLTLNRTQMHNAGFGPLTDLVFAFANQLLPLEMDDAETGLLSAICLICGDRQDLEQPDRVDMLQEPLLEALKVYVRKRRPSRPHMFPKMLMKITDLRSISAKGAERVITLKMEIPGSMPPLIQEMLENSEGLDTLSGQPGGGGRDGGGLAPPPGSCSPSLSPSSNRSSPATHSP

For the molecule `CCOC(=O)CC(=O)CCl`, the half-maximal activity concentration (AC50) in [1] is 61.6 µM (active); in [3], 75.2 µM (active); in assay [4], 44 µM (active); in assay [8], 128 µM (active); in [9] it was 32.2 µM (active); in [11], 26.4 µM (active). The AC50 was 133 µM (active) in assay [12], 26.1 µM (active) in assay [15] and 31.2 µM (active) in assay [17]. Moreover, the outcome in assay [2], in [5], in [6], in [7], in assay [10] and in assay [13] was inactive. The call in assay [14] and in assay [16] was inactive.

Take `C=CCOC(N)=O`: the result in assay [1], in assay [2], in assay [3], in assay [4], in assay [5] and in assay [6] was inactive. Further, the molecule was classed as inactive in assay [7], in [8], in [9], in assay [18], in [11] and in assay [12]. The molecule was classed as inactive in assay [13], in assay [14], in assay [15], in assay [19], in assay [16] and in assay [17].

For the molecule `CCCCC(CC)C(=O)Cl` (stereo not given), the molecule was classed as inactive in assay [1], in assay [2], in assay [3], in assay [4], in assay [5] and in assay [6]. The molecule was called inactive in [7], in assay [8], in [9], in assay [10], in [12] and in assay [13]. Further, the outcome in [14], in assay [15], in assay [19], in [16] and in assay [17] was inactive.

With `CC(C)CC(C)(c1ccc(O)cc1)c1ccc(O)cc1`, the concentration at half-maximal activity (AC50) is 11.1 µM (active) in assay [1], 11.1 µM (active) in assay [3], 17.5 µM (active) in assay [9] and 11.1 µM (active) in assay [17]. The result in assay [2], in assay [4], in [5], in assay [6], in [7] and in assay [8] was inactive. For the same molecule, the call in [18], in assay [11], in assay [12], in [13], in [14] and in [15] was inactive. For the same molecule, the result in [19] and in assay [16] was inactive.

The AC50 is the midpoint of the concentration-response curve, whichever way the signal moves.
